Data on 40 molecules can be found in PubChem BioAssay (Tox21).

A number with no mark means an inactive call. Where a call stands in place of a potency, no number is given. Calls of active or inactive are those of the source. The call rests on the fitted dose curve; in most records, active means well fitted curve in the direction sought with a large enough effect in the repeat runs; inconclusive means weak or mixed curves; inactive means flat fitted curve, though single readings scatter.

This experiment in a line: qHTS assay to test for compound auto fluorescence at 460 nm (blue) in HepG2 cells (AID 720687). The conditions noted are these: autofluorescence 405/460 nm, 1 h; series mostly up to 91.3 µM; fluorescence, % of fluorescent control: at the top concentration. The text has this: U.S. Tox21 Program National Center for Advancing Translational Sciences [NCATS] NIH Chemical Genomics Center [NCGC] U.S. Environmental Protection Agency [EPA] National Institutes of Environmental Health Sciences [NIEHS] National Toxicology Program [NTP] U.S. Food and Drug Administration [FDA] Tox21 Assay Overview: Compound auto fluorescence often interferes with screening of the compound library against various biological targets and signaling pathways. Some of these compounds may have fluorophoric properties. Such properties may interfere with the assay outputs resulting in false positives and/or negatives. To decrease such complications and ensure the compound activities are relevant in terms of biological response, the Tox21 10K compound library was screened for auto fluorescence. From the fluorophores used as reporter signals in our screening assays, the auto fluorescence equivalencies of compounds against three fluorophores have been evaluated: Triamterene, Fluorescein and Rose Bengal sodium for blue, green and red fluorescence, respectively. The fluorescence intensities were measured using Excitation/Emission wavelengths at 405/460nm, 485/535nm and 540/590nm for blue, green and red labels, respectively. This assay includes the blue fluorescence data.
Tox21 Assay Protocol Summary: 2,000 HepG2 cells in 5 uL of culture medium (MEM containing 10% FBS) per well were dispensed into black wall/clear bottom 1536-well plates using a Multidrop Combi Dispenser (ThermoFisher Scientific, Waltham, MA). The assay plates were incubated overnight at 37 C to allow cell attachment to the well bottom, followed by the transfer of 23 nL compound or DMSO vehicle by a pintool work station (Kalypsys , San Diego, CA). After the assay plates were incubated for 1 hr at 37 C and 5% CO2, fluorescence intensities in the assay plates were measured by an Envision (PerkinElmer, Shelton, CT) plate reader using three labels for measuring blue, green and red fluorescence at […] 460, 535 and 590 nm respectively.
For `Nc1nc2ccccc2[nH]1`, the Potency entry is “inactive”.
For `CC1COc2c(N3CCN(C)CC3)c(F)cc3c(=O)c(C(=O)O)cn1c23` (stereo not given), the “fluorescence, % of fluorescent control” value was 0.0299% [at 46 µM].
In the case of `c1ccc2cc3c(ccc4ccccc43)cc2c1`, the Potency entry is “inactive”.
On the same count and under the same terms, in the case of `CCCCCC(=O)O[C@]1(C(C)=O)CC[C@H]2[C@@H]3CCC4=CC(=O)CC[C@]4(C)[C@H]3CC[C@@]21C` it was “inactive”.
On to `CC(C)(O)CCC(C)(C)O`, for which the “fluorescence, % of fluorescent control” value was 0.005% [at 95.7 µM].
The same measure, in the same setting: next, `CCN(CC)C(=O)Nc1ccc(OCC(O)CNC(C)(C)C)c(C(C)=O)c1` (stereo not given): -0.247% [at 46 µM].
As for `C1COC(NC(C2CC2)C2CC2)=N1`, the “fluorescence, % of fluorescent control” value is 0.0179% [at 46 µM].
Take `O=C(Nc1ccccc1SSc1ccccc1NC(=O)c1ccccc1)c1ccccc1`: the Potency entry was “inactive”.
Regarding `NCCCCCC(=O)O`, the fluorescence, % of fluorescent control is -0.0854% [at 18.6 µM].
Take `CN(C)c1ccc2nc3ccc(=[N+](C)C)cc-3sc2c1`: the Potency entry is “inactive”.
Still for that read-out and setting: next, `COc1ccc(CCN(C)CCCC(C#N)(c2ccc(OC)c(OC)c2)C(C)C)cc1OC` (stereo not given): “inactive”.
On the same count and under the same terms, in the case of `C=CC(=O)OCCCCCCOC(=O)C=C` it was “inactive”.
As for `CCC(CO)(CO)COCC(CC)(CO)CO`, the “fluorescence, % of fluorescent control” value is -0.096%.
Take `COC(=O)c1cccc(C(=O)OC)c1`: the Potency entry was “inactive”.
On the same count and under the same terms, in the case of `CCc1cc(C(C)(C)C)c(O)c(C(C)(C)C)c1` it was “inactive”; in that of `CC(=O)O[C@]1(C(C)=O)CC[C@H]2[C@@H]3C[C@H](C)C4=CC(=O)CC[C@]4(C)[C@H]3CC[C@@]21C`, “inactive”; in that of `Cc1ccc(-c2cc(C(F)(F)F)nn2-c2ccc(S(N)(=O)=O)cc2)cc1`, “inactive”.
The same measure, in the same setting: next, `CC[C@H]1CN2CCc3cc(OC)c(OC)cc3[C@@H]2C[C@@H]1C[C@H]1NCCc2cc(OC)c(OC)cc21`: “inactive”; `Cc1ccc(S(=O)(=O)Oc2ccc(N=Nc3ccc(-c4ccc(N=Nc5c(O)ccc6cc(S(=O)(=O)O)cc(S(=O)(=O)O)c56)c(C)c4)cc3C)cc2)cc1`: “inactive”; `COC(=O)[C@H]1[C@H]2C[C@@H]3c4[nH]c5cc(OC)ccc5c4CCN3C[C@H]2C[C@@H](OC(=O)c2cc(OC)c(OC)c(OC)c2)[C@@H]1OC`: “inactive”.
With `NC12CC3CC(CC(C3)C1)C2`, the “fluorescence, % of fluorescent control” value was -0.0142% [at 46 µM].
Regarding `CCC(C)(C)C(=O)O[C@H]1C[C@@H](C)C=C2C=C[C@H](C)[C@H](CC[C@@H]3C[C@@H](O)CC(=O)O3)[C@H]21`, the Potency result was “inactive”.
As to `OCC(CO)N[C@H]1C[C@](O)(CO)[C@@H](O)[C@H](O)[C@H]1O`, the “fluorescence, % of fluorescent control” value is -0.0294% [at 46 µM].
Consider `O=S(=O)(O)c1ccc2nc(-c3ccccc3)[nH]c2c1`, for which the Potency entry is “inactive”.
For the molecule `CCN1CCCC1CNC(=O)c1cc(S(=O)(=O)CC)c(N)cc1OC` (stereo not given), the “fluorescence, % of fluorescent control” value is 0.103% [at 46 µM].
Turning to `CCN(CC)C(=S)SSC(=S)N(CC)CC`, the Potency result was “inactive”.
On the same count and under the same terms, in the case of `CC(COc1ccccc1)N(CCCl)Cc1ccccc1` (stereo not given) it was “inactive”; in that of `CC1=CC(=O)c2ccccc2C1=O`, “inactive”.
Same read-out and setting: in the case of `C=CS(=O)(=O)O` it was “inactive”.
In the case of `CC(=O)OCC1=C(C(=O)O)N2C(=O)[C@@H](NC(=O)Cc3cccs3)[C@H]2SC1`, the “fluorescence, % of fluorescent control” value is 1.45% [at 46 µM].
Still for that read-out and setting: in the case of `CC(C)(C)c1ccccc1` it was -0.0247%; in that of `CC(=O)CC(C)=O`, 0.0143% [at 95.7 µM].
Regarding `Clc1ccc2c(c1)C(N1CCNCC1)=Nc1ccccc1O2`, the Potency result was “inactive”.
Same read-out and setting: next, `COc1ccc(COC(C)=O)cc1`: “inactive”; `Cc1ccnc2c1NC(=O)c1cccnc1N2C1CC1`: “inactive”.
On the same count and under the same terms, in the case of `Cc1cc(C(C)(C)C)c(O)c(C(C)(C)C)c1` it was “inactive”; in that of `O=Nc1ccc(Nc2ccccc2)cc1`, “inactive”.
As to `CC(C)C(=O)c1c(C(C)C)nn2ccccc12`, the “fluorescence, % of fluorescent control” value is -0.109% [at 46 µM].
The same measure, in the same setting: in the case of `CNC1(C)C2CCC(C2)C1(C)C` (stereo not given) it was 0.118% [at 46 µM].
For the molecule `Nc1ccc(O)cc1`, the Potency entry was “inactive”.
